From PubChem
Most compounds without a hit are left out; they make up all but 1.9% or so of the library.
PP5 inh = inhibitors of human protein phosphatase 5 (PP5). P53041. purified PP5c, OMFP substrate fluorescence. inhibition, % at 6.7 µM. actives 0.18% (n = 320,000). AID 1987;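 active = inhibition above the campaign's mean inhibition across all tested compounds plus 3 SD, cut at about 9.5% in these data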;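 also: 0% = DMSO only and 100% = 100 µM cantharidin control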
Target sequence (P53041 whole entry, looked up): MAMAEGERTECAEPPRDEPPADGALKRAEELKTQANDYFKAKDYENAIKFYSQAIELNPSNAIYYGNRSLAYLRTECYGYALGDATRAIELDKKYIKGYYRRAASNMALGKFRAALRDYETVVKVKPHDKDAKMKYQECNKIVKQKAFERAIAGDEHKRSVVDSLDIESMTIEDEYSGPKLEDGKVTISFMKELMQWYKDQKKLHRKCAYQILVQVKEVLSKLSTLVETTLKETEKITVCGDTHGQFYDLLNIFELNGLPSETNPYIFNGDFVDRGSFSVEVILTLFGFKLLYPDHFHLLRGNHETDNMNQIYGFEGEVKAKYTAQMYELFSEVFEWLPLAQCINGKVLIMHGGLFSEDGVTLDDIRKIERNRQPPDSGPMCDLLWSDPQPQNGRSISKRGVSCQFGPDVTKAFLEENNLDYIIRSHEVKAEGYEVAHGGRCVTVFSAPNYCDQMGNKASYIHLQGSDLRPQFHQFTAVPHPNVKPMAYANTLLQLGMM
PP1 counter = counter-screen for PP5 inhibitors: inhibitors of human PP1-alpha. actives 0.9% (n = 320,000). P62136. inhibition, % at 6.7 µM. purified PP1alpha, OMFP fluorescence;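 active = inhibition above the mean inhibition of all tested compounds plus 3 SD, computed separately for each screening campaign, cut at about 15% in these data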
ATG4B inh = ATG4B (human) cysteine protease inhibition; actives 0.51% (n = 340,000); inhibition, % at 8.33 µM; ATG4B cleavage of LC3-PLA2, NBD-HPC fluorescence, 1 h; AID 504462; in the data active = inhibition above about 40%
Cardio protect = protects H9c2 cardiomyocytes from peroxide injury; H2O2 injury protection, ATPLite, 2 h; protection from H2O2 cell death, % at 20 µM; actives 0.63% (n = 360,000); AID 588492;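 active = compounds giving at least 50% protection of heart cells from peroxide-induced death in the single-dose screen, raw or plate-pattern-corrected value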;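 also: 0% = DMSO wells with peroxide and 100% = DMSO wells without peroxide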
* marks the source's active call; other numbers are inactive results; / = no result given.

SMILES	PP5 inh	PP1 counter	ATG4B inh	Cardio protect
COC(=O)N1C(=O)[C@](c2ccccc2)(C2CCCC2)N1C(=O)OC	3	-7	6	80*
C(=N\Nc1nc2ccccc2[nH]1)/c1cccc2nccnc12	0	-1	1	51*
O=C1NC(=S)SC1=Cc1ccccc1Cl	/	/	4	-17
Cc1ccc(Nc2nc(N)nc(CSc3nnnn3-c3ccccc3)n2)cc1	-1	16*	-15	-6
O=S(=O)(c1ccc(F)cc1)N1CCCN(c2nccc(C(F)(F)F)n2)CC1	4	-4	-9	0
Cc1ccc(C)c(OC(=O)CN2C(=O)c3ccccc3C2=O)c1	1	-1	16	6
CC(=O)NC(c1cc(F)c2cccnc2c1O)C1CC1 (centres undefined)	-2	-2	-8	55*
O=C(O)C(Cc1c[nH]c2ccccc12)NS(=O)(=O)c1ccc(F)cc1 (centres undefined)	/	/	/	-3
C=CCn1cnc2c(c1=O)c1nc3ccccc3nc1n2/N=C/c1ccccn1	/	/	-29	98*
c1ccc(Cn2nnnc2C(c2cccnc2)N2CCN(C3CCCCC3)CC2)cc1 (centres undefined)	1	-2	-1	79*
CC(=O)Nc1ccc(N=c2cc([N+](=O)[O-])cc(Cl)n2O)cc1	0	0	-9	10
CC12CCC(=O)N1C(C(=O)NNC(=O)COc1cccc(C(F)(F)F)c1)CS2 (centres undefined)	0	-6	-7	-1
COc1ccc(/C=N/NC(=O)c2cccnc2)cc1O	1	1	-7	-3
CCOC(=O)c1c(C)[nH]c(C)c1C(=O)COc1ncnc2cc([N+](=O)[O-])ccc12	0	2	-12	65*
Cn1c(N2CCOCC2)c(/C=N/OC(=O)c2ccc(F)cc2)c2ccccc21	1	-1	-6	4
Cc1ccc(-n2cc(-c3ccccc3)c3c(N4CCN(C)CC4)ncnc32)cc1	0	5	1	8
COc1ccc(C2=NN(C(=O)COC(=O)c3ccc(NC(=O)CC#N)cc3)C(c3ccco3)C2)cc1 (centres undefined)	2	16*	-18	-5
C=CCN1C(=O)C(CC(=O)O)SC1=Nc1ccc(C(=O)O)cc1 (centres undefined)	0	-1	-2	16
CCCCN(C(=O)COC(=O)C1(c2ccccc2)CC1)c1c(N)n(CCC)c(=O)[nH]c1=O	/	/	/	4
COc1cccc(/C=N/NC(=O)C[n+]2ccccc2)c1O	8	3	-8	-1
Cc1nnc(NC(=O)c2ccc(S(=O)(=O)N3CCCCCC3)cc2)o1	1	17*	3	2
CCOC(=O)c1nn(-c2cccc(OC)c2)c2nc(Nc3ccccc3)cc(=O)n12	3	5	-29	52*
COc1ccc(-c2ccc3c(c2)S(=O)(=O)c2cccc(C(=O)N4CCN(c5ccccn5)CC4)c2C3=O)cc1OC	/	/	/	88*
COc1cc2oc3ccc(C#Cc4ccccn4)cc3c(=O)c2cc1OC	0	-2	10	66*
Cc1cccc(C(=O)O/N=C(\N)Cc2cccc3ccccc23)c1	2	-1	46*	-21
SMILES	PP5 inh	PP1 counter	ATG4B inh	Cardio protect
Cc1cc([N+](=O)[O-])ccc1NCc1cccc2ccccc12	1	3	25	-12
Cc1cccc(NC(=O)c2nc[nH]c2C(=O)N(C)Cc2ccccc2)c1	2	-9	-3	-3
CC12CCC(c3c(C(=O)O)nn(-c4ccccc4)c31)C2(C)C (centres undefined)	1	17*	-6	0
COc1cc(CNC[C@H]2O[C@@H](n3cnc(C(N)=O)n3)[C@H](O)[C@@H]2O)ccc1OCc1cccc(Cl)c1	/	/	0	5
O=C(CSc1nc2ccccc2s1)N/N=C/c1cc([N+](=O)[O-])ccc1O	2	4	20	53*
COc1cccc(/C=N/NC(=O)CNC(=O)C2COc3ccccc3O2)c1O (centres undefined)	/	/	-8	66*
O=C(CCCN1C(=O)/C(=C/c2cccs2)SC1=S)NNC(=O)c1ccccc1O	-1	-1	35	60*
CC(/C=N/Nc1nnc2c(n1)[nH]c1ccccc12)=C\c1ccco1	3	16*	11	-1
Cc1nn(C)c(C)c1NC(=O)CSc1nc(-c2ccccc2Cl)nc2c1cnn2-c1ccccc1	0	16*	-3	5
CN(CC(=O)Nc1ccc(Cl)c(C(F)(F)F)c1)C(=O)CCCc1nc2ccccc2c(=O)[nH]1	4	3	-10	37
CC(C)[C@H]1C(=O)Nc2ccccc2N1C(=O)N[C@@H](Cc1ccccc1)C(=O)N[C@H](C(=O)O)c1ccccc1	5	-2	-9	0
COC(=O)c1sc(N2C(=O)C(O)=C(C(=O)c3ccc(C)o3)C2c2ccc(F)cc2)nc1C (centres undefined)	4	17*	-4	4
NC(=O)C1CCN(C(=O)NC2CC(=O)N(c3ccc4c(c3)OCCO4)C2)CC1 (centres undefined)	-3	-1	1	3
O=[N+]([O-])c1cccc(-c2nnc(-c3ccccc3F)o2)c1	/	/	0	2
O=C(Nn1c(C2CCCCC2)nc2ccccc2c1=O)c1ccc([N+](=O)[O-])cc1Cl	1	17*	3	-3
O=C(O)c1cn(Cc2ccccc2)c2ccc(Cl)cc2c1=O	1	17*	-11	-4
COc1ccc(/C=C/c2ccc3cccc(O)c3n2)cc1Br	-1	17*	1	62*
O=c1[nH]c2cc([N+](=O)[O-])ccc2c2ccccc12	/	/	5	65*
COc1ccccc1C(=O)NNC(=O)C1CC=CCC1 (centres undefined)	0	1	11	-8
CCOc1cc(/C=N\NC(=O)c2ccc(NC(=O)C(C)(C)C)cc2)ccc1OC(=O)c1cccc(C)c1	1	3	-17	66*
Cc1cc(C)c2nc(NNC(=O)c3ccc(S(=O)(=O)N4CC(C)CC(C)C4)cc3)sc2c1 (centres undefined)	5	16*	-1	26
COc1cc(C(=O)Nc2ccc(NC(=O)c3ccco3)nc2)cc(OC)c1OC	2	-5	-5	52*
S=C(NCCN(C1CCCCC1)C1CCCC1)Nc1cccc(Cl)c1	-3	4	16	-22
COc1ccc(-c2cc(C(=O)N(C)Cc3nc4ccccc4c(=O)[nH]3)c3ccccc3n2)cc1OC	/	/	-16	66*
Fc1ccc(-[n+]2nc(Nc3ccccc3)sc2-c2cccc(Cl)c2Cl)cc1	2	17*	8	-6
COc1cccc(NC(=O)NCCc2ccc(Cl)cc2)c1	1	-1	13	4
COc1cccc(CN2CC(C(=O)NCCN3CCOCC3)CCC2=O)c1 (centres undefined)	1	0	28	3
NC(=O)CSc1nc2cc(Cl)ccc2c(=O)n1C1CCCCC1	-1	-4	4	-2
Cc1cc(C)cc(NCc2ccncc2)c1	2	-7	-5	10
CCCCn1c(=NC(=O)c2cccnc2)c(C#N)cc2c(=O)n3cccc(C)c3nc21	0	-1	-8	54*
